Source: PubChem BioAssay (National Center for Advancing Translational Sciences (NCATS))
miR-21 act – qHTS Assay for Modulators of miRNAs and/orActivators of miR-21; HeLa miR-21 FLuc reporter, luciferase, 48 h; Potency, µM (series often up to 38.3 µM), for inactives: at the highest dose activity change, positive = activation, hits mostly activators; 340,000 tested, under 10 active; AID 2288, 2010;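 further: % of control where 0% means no effect; miR-21 action dims this reporter so a rising signal means less miR-21 action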
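HeLa cells stably expressing CMV-driven firefly luciferase with a downstream miR-21 binding sequence, endogenously expressing miR-21, were treated with titrations (up to about 40uM final) for 48 hours at 37 degree Celsius. Luciferase luminescence was read after lysis.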
TDP1 inh – qHTS Assay for Inhibitors of Tyrosyl-DNA Phosphodiesterase (TDP1) | recombinant TDP1, AlphaScreen DNA substrate cleavage | hit rate 0.28% among 350,000 | AID 485290, 2010 | Tyrosyl-DNA phosphodiesterase 1 (Homo sapiens), Q9NUW8 | Potency, µM (doses to about 130 µM), for inactives: at the highest dose activity change, negative = inhibition, hits mostly inhibitors; further: potency means the concentration at half of the fitted maximal effect; on the % scale 0 is the no-effect control and ±100 the full control effect; nearly all actives have a fitted effect of over 40% in size
Target sequence (Q9NUW8 whole entry, looked up): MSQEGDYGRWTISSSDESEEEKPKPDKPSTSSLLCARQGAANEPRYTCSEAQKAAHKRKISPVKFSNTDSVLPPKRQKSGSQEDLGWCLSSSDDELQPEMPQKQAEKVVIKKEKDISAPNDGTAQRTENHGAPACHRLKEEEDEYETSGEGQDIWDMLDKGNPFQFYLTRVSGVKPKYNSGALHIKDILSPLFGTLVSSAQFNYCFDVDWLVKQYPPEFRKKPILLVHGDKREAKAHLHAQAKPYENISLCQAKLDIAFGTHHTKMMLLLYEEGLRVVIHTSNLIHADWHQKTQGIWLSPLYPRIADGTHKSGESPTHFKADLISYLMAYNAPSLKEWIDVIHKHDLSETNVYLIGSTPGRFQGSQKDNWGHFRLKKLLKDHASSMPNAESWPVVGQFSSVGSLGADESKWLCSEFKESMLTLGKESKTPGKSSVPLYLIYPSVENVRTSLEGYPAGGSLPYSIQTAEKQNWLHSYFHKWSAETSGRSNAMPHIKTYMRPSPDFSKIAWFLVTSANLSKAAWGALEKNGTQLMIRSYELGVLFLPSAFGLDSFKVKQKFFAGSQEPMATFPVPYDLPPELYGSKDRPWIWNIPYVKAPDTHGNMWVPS
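Recombinant E. coli-expressed Tdp1 (1 nM) preincubated with compound 15 min at RT, then 5'-biotin/3'-phosphotyrosine-FITC DNA substrate (15 nM) added for 5 min. AlphaScreen beads (10 ug/ml) added, 10 min RT; tyrosine-FITC cleavage read as signal loss.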
uPA surface inh – qHTS for Inhibitors of Cell Surface uPA Generation. cell surface uPA generation assay, qHTS. Potency, µM (top dose mostly 38.3 µM), inactives show top-dose activity change, negative = inhibition, most hits filed as inhibitors. hit rate 0.31% among 330,000. AID 540303, 2011; active means well fitted inhibition curve with a large enough effect; inconclusive means small, poorly fitted or top-dose-only effect; inactive means no such curve, though single readings can be large or run the other way; tested in mouse RAW 264.7 cells; further: potency means the concentration at half of the fitted maximal effect; on the % scale 0 is the no-effect control and ±100 the full control effect; nearly all actives have a fitted effect of over 55% in size
DT40 TDP1 CPT – qHTS for Inhibitors of human tyrosyl-DNA phosphodiesterase 1 (TDP1): qHTS in cells in presence of CPT | chicken DT40 Tdp1-/-;hTDP1 cells + 20 nM CPT, ATP luminescence, 48 h | Potency, µM (titrated, usually from 46.2 µM), for inactives: top-dose activity change, negative = growth inhibition, actives largely listed as inhibitors | hit rate 12% among 420,000; further: potency means the concentration at half of the fitted maximal effect; on the % scale 0 is the no-effect control and ±100 the full control effect; nearly all actives have a fitted effect of over 55% in size
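Chicken DT40 Tdp1-/- cells stably complemented with human TDP1 were seeded at 400 cells/well in medium containing 20 nM camptothecin, exposed to pin-transferred compounds, and grown at 37 °C for at least 48 hr. Viability was read as ATP luminescence.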
DT40 TDP1 no CPT – qHTS for Inhibitors of human tyrosyl-DNA phosphodiesterase 1 (TDP1): qHTS in cells in absence of CPT; DT40 Tdp1-/- hTDP1 cells, no CPT, ATP luminescence, 48 h; Potency, µM (doses to about 46.2 µM), for the others: at the top dose activity change, negative = growth inhibition, most hits filed as inhibitors; hit rate 15% among 420,000; AID 686978, 2013; further: potency means the concentration at half of the fitted maximal effect; on the % scale 0 is the no-effect control and ±100 the full control effect; nearly all actives have a fitted effect of over 55% in size
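DT40 Tdp1-/-;hTDP1 cells, no CPT (DMSO vehicle only), 400 cells/well; compounds pin-transferred; ≥48 hr, 37 °C; CellTiter-Glo 30 min RT dark, luminescence read.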
Starred values were filed as active, the others as inactive; u = inconclusive; x = no result shown. Only some compounds are listed: those with a hit (about 16% of all), similar ones and a draw of the others. Unless noted, the call rests on the fitted dose curve; in most records, active means well fitted curve in the direction sought with a large enough effect; inconclusive means small, poorly fitted or top-dose-only effect, or another doubt; inactive means no such curve, though single readings can be large; an effect the other way counts as inactive or inconclusive.

SMILES	miR-21 act	TDP1 inh	uPA surface inh	DT40 TDP1 CPT	DT40 TDP1 no CPT
CC(C)Cn1c(SCc2cccc(F)c2)nc2ccsc2c1=O	-1.5%	-7.4%	x	14.6µM*	29.1µM*
CC(C)c1cc2c(c(O)c1O)[C@@]13CCCC(C)(C)C1CC2OC3=O (stereo partly drawn)	16.6%	x	-16.8%	5.17µM*	8.2µM*
Cc1cccn2c(=O)c3cc(C(=O)N(C)C)n(C)c3nc12	-25.1%	-0.9%	-0.6%	-15.3%	u
CC(C)NS(=O)(=O)c1ccc(OCC(=O)N2CCN(c3ccccc3)CC2)cc1	8.9%	0.0%	4.0%	-5.3%	u
CCOc1ccc(S(=O)(=O)c2c[nH]c3ccc(C)cc3c2=O)cc1	1.0%	x	5.5%	-14.9%	-5.3%
Cn1c(SCc2n[nH]c(=S)n2-c2ccccc2)nnc1-c1ccccc1	0.4%	-5.3%	1.5%	-4.5%	6.3%
O=C(COc1ccc(Cl)cc1[N+](=O)[O-])NC1CCCCC1	-23.2%	2.6%	u	u	u
COC(=O)CN1C(C(=O)c2ccccc2)=C(OC(=O)c2ccc(F)cc2)c2ccccc2S1(=O)=O	u	2.3%	x	16.4µM*	-22.8%
O=C1OC(c2ccc(F)cc2)CC1CN1CCOCC1 (stereo not drawn)	x	x	x	5.8µM*	10.3µM*
CC1CCC(NC(=O)c2ccc(CSc3nc4ccncc4n3Cc3ccc(F)cc3)cc2)CC1 (stereo not drawn)	19.5%	7.6%	x	u	7.31µM*
Oc1ccc(Cl)c(CN2CCN(c3ncc(Cc4ccccc4)cn3)CC2)c1	x	x	x	u	18.4µM*
CC(=O)N1c2ccc(S(=O)(=O)NCCC(=O)Nc3cccc(Cl)c3)cc2CC1C (stereo not drawn)	4.2%	0.3%	-7.9%	-13.1%	20.6%
CCC(c1nnnn1C1CCCC1)N1CCN(c2cccc(OC)c2)CC1 (stereo not drawn)	-1.3%	0.0%	-4.2%	u	16.4µM*
O=C(CNc1cccc2ccccc12)N/N=C/c1ccc([N+](=O)[O-])o1	u	0.0%	u	6.51µM*	4.11µM*
COc1ccc(N(C)S(=O)(=O)c2ccc3c(c2)CCN3C(=O)CCC(=O)O)cc1	0.1%	4.6%	x	12.9%	-2.5%
C[C@@H]1COC(=O)[C@H](Cc2ccc(F)cc2)CC/C=C/C[C@@H](CC(=O)N[C@H](CO)Cc2ccccc2)C(=O)N1	x	0.1%	-4.2%	u	u
CC(C)(C)NC(=O)c1cc(-c2ccc3c(c2)OCO3)nc2ccccc12	-12.6%	0.5%	5.3%	4.6%	-27.2%
COCCNc1nc2nonc2nc1NC(C)c1ccccc1Cl (stereo not drawn)	-3.3%	2.6%	19.0%	u	u
O=C(N/N=C/C(Br)=C/c1ccccc1)c1n[nH]c2c1CCC2	u	3.9%	u	2.59µM*	4.11µM*
CC(C)=CCc1c([C@@H]2CCc3ccc(O)cc3O2)cc2c(c1O)OC(C)(C)C=C2	x	x	9.6%	u	u
CCCCNC(=O)c1sc2nc(C)cc(COC)c2c1-n1cccc1	7.0%	-2.0%	7.4%	16.4µM*	25.9µM*
CN1c2ccccc2Sc2cc(N)ccc21	-12.1%	x	-2.4%	-23.3%	16.4µM*
CC(C)CC(=O)Nc1nc2c(s1)CC(C(C)(C)C)CC2 (stereo not drawn)	-1.1%	8.6%	x	16.4µM*	14.6µM*
COc1ccc(S(=O)(=O)N2CCC[C@H]2C(=O)N2CCC[C@H]2C(=O)NCc2ccc(F)cc2F)cc1C	x	x	x	u	18.4µM*
CN1CCN(S(=O)(=O)c2ccc(Sc3nnnn3-c3ccccc3)c([N+](=O)[O-])c2)CC1	-1.7%	2.7%	-5.9%	2.91µM*	3.26µM*
SMILES	miR-21 act	TDP1 inh	uPA surface inh	DT40 TDP1 CPT	DT40 TDP1 no CPT
CC1CC(NC(=O)CCn2c(=O)oc3ccccc32)CC(C)(C)C1 (stereo not drawn)	-1.6%	-3.1%	-2.6%	-26.5%	-27.5%
COc1ccc(Nc2nc(-c3cc4cccc(OC)c4oc3=O)cs2)cc1	-41.2%	1.1%	-2.2%	u	20.6µM*
CCOC(=O)C1(Cc2ccccc2)CCN(Cc2cc(=O)c3ccccc3[nH]2)CC1	2.6%	6.0%	6.9%	-28.3%	u
Cc1ccc(C(=O)N2CCN=C2SCc2ccc([N+](=O)[O-])cc2)cc1	-0.2%	3.4%	-7.8%	u	14.6µM*
O=C(c1ccc(-c2nnc(Nc3cccc(Cl)c3)c3ccccc23)cc1)N1C[C@H]2C[C@H](C1)c1cccc(=O)n1C2	0.7%	4.0%	-0.2%	u	16.4µM*
COc1ccccc1C(=O)N/C(=C\c1ccc(Br)cc1)C(=O)NCCO	-0.8%	5.2%	-2.9%	5.2%	-15.7%
Cc1occc1C(=O)Nc1c(F)cc(F)cc1Br	-3.7%	2.6%	3.5%	u	-10.1%
CCOC(=O)c1c(NC(=O)COc2cccc3c2CCN(C)C3=O)sc2c1CCC2	-4.8%	1.1%	4.3%	13µM*	9.2µM*
O=C(COc1ccccc1)NC(=S)N1CCc2ccccc21	-47.3%	5.6%	-0.3%	u	16.4µM*
COc1ccc(Cn2nnnc2C(c2ccc(C)cc2)N2CCN(C3CCCC3)CC2)cc1 (stereo not drawn)	4.8%	2.0%	0.2%	16.4µM*	9.2µM*
CC(=O)O[C@@H]1[C@H]2[C@@H](C[C@@H](C)[C@@H]3C=CC(=O)[C@@]13C)OC(=O)[C@@H]2C	1.8%	3.5%	-19.5%	u	u
CCCS(=O)(=O)c1c(S(=O)(=O)CCC)c2ccc(C(N)=O)cn2c1C(=O)c1ccccc1	-7.9%	x	-10.0%	-1.5%	13.5%
CCCCc1nn2c(=O)cc(COC(=O)c3ccc(NC(=O)c4cccs4)cc3)nc2s1	1.6%	3.8%	x	-22.2%	-18.7%
CCc1nc2c(OCC(=O)c3ccc(F)cc3)cccn2c1N(C)C(=O)COc1ccccc1	x	x	x	u	20.6µM*
Cc1ccc(NC(=O)CCc2nnc3ccc(N4CCC5(CC4)OCCO5)nn23)cc1F	0.3%	1.2%	1.3%	-21.7%	0.6%
CCCN(CCC)CC(O)Cn1cc(/C=C/C(=O)c2ccc(C)cc2)c2ccccc21 (stereo not drawn)	24.8%	7.6%	x	u	20.6µM*
COc1ccccc1NC(=O)c1cc2c(CO)cnc(C)c2oc1=Nc1cc(OC)c(OC)c(OC)c1	0.2%	x	11.7%	1.4%	-11.2%
CCCCCc1ccc(OCCCC[n+]2ccc(C)cc2)c(CCCCC)c1	u	-1.2%	-13.6%	1.03µM*	0.461µM*
Cc1ccc(NC(=O)C(=O)NCC(c2ccc3c(c2)OCO3)N2CCN(C)CC2)cc1C (stereo not drawn)	-4.9%	-3.3%	x	16.4µM*	u
Oc1ccc(Br)cc1/C=N/NC(=S)NCCc1ccccc1	24.8%	-2.2%	-2.1%	u	16.4µM*
O=C(CSc1nc2ccccc2c(=O)n1NC(=O)Cc1ccccc1)NCc1ccccc1Cl	1.8%	9.9%	1.6%	-21.9%	u
O=[N+]([O-])c1ccc(COc2cccc(CN3CCCC3)c2)cc1	x	x	-11.4%	u	u
